In the supplement of paper PMC10849652:
About 7,900 targets were measured; listed, in parts, are those with a hit and a random draw of the rest. About 0.6% of all pairs of compound and target were hits. A number with no mark means an inactive call.

How the values were obtained:
Test in all cases: log2 fold change, soluble protein after heating vs DMSO (PISA); higher = thermal stabilisation; K562 cells, 10 uM, 30 min; active = over 0.2 and 3.5 SD of the protein, either way, in both replicates (recomputed)
[1] = compound: CS(=O)(=O)c1ccc(-c2cnc(N)c(C(=O)Nc3ccccc3)n2)cc1
Outline: (§1)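 Values are thermal stability changes relative to control samples and are taken from duplicates. They are stated as log2 fold changes. Before quantification by TMTpro 16plex LC-MS/MS with equalised channel sums, K562 cells at 2×10^6 cells/mL were treated with 10 μM compound for 30 min, heated in aliquots for 3 min across 48°C-58°C, pooled, extracted in PBS with 0.5% NP-40 at 4°C, and centrifuged at 21,000xg for 90 min to give the soluble supernatant.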

crizotinib = compound: C[C@@H](Oc1cc(-c2cnn(C3CCNCC3)c2)cnc1N)c1c(Cl)ccc(F)c1Cl [crizotinib]
Outline: as §1

[2] = compound: C[C@@H]1COCCN1C2=NC(=NC(=C2)C3(CC3)S(=O)(=O)C)C4=C5C=CNC5=CC=C4
Outline: as §1

[3] = compound: C[C@H](C1=CC=C(C=C1)C(=O)NC2=C3C=CNC3=NC=C2)N
Outline: as §1

duvelisib = compound: C[C@H](Nc1ncnc2nc[nH]c12)c1cc2cccc(Cl)c2c(=O)n1-c1ccccc1 [duvelisib]
Outline: as §1

gandotinib = compound: Cc1cc(Nc2cc(CN3CCOCC3)c3nc(C)c(Cc4ccc(Cl)cc4F)n3n2)n[nH]1 [gandotinib]
Outline: as §1

tozasertib = compound: Cc1cc(Nc2cc(N3CCN(C)CC3)nc(Sc3ccc(NC(=O)C4CC4)cc3)n2)n[nH]1 [tozasertib]
Outline: as §1

[4] = compound: Cc1cc(SCc2sc(-c3ccc(C(F)(F)F)cc3)nc2C)ccc1OCC(=O)O
Outline: as §1

doramapimod = compound: Cc1ccc(-n2nc(C(C)(C)C)cc2NC(=O)Nc2ccc(OCCN3CCOCC3)c3ccccc23)cc1 [doramapimod]
Outline: as §1

ispinesib = compound: Cc1ccc(C(=O)N(CCCN)[C@@H](c2nc3cc(Cl)ccc3c(=O)n2Cc2ccccc2)C(C)C)cc1 [ispinesib]
Outline: as §1

Chain of UniProt Q93050 (Q93050 whole entry, looked up): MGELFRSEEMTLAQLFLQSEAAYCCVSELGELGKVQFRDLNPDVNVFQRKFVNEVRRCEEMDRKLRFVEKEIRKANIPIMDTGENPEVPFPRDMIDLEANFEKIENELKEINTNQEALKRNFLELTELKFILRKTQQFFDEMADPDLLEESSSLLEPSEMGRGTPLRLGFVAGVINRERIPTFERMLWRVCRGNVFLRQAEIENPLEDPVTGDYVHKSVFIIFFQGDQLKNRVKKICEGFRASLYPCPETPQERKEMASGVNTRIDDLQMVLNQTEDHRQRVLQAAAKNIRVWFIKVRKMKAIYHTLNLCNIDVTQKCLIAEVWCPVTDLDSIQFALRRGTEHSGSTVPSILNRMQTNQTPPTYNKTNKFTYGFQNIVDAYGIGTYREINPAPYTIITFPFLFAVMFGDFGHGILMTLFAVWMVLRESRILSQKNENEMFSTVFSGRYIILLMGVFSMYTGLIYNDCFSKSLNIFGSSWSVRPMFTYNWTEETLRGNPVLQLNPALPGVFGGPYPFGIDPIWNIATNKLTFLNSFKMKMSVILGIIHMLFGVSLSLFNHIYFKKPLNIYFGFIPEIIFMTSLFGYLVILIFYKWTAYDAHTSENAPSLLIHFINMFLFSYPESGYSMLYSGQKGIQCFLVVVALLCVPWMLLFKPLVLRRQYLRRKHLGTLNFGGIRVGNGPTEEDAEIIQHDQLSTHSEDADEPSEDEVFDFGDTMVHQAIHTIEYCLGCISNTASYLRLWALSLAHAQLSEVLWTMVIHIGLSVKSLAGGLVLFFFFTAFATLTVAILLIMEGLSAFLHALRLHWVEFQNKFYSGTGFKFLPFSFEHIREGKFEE
Chain of UniProt P24666 (P24666 whole entry, looked up): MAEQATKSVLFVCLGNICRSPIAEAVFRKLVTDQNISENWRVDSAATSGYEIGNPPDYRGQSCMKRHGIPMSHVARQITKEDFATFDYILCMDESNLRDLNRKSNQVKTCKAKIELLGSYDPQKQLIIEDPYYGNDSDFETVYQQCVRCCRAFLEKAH
Chain of UniProt Q4L235 (Q4L235 whole entry, looked up): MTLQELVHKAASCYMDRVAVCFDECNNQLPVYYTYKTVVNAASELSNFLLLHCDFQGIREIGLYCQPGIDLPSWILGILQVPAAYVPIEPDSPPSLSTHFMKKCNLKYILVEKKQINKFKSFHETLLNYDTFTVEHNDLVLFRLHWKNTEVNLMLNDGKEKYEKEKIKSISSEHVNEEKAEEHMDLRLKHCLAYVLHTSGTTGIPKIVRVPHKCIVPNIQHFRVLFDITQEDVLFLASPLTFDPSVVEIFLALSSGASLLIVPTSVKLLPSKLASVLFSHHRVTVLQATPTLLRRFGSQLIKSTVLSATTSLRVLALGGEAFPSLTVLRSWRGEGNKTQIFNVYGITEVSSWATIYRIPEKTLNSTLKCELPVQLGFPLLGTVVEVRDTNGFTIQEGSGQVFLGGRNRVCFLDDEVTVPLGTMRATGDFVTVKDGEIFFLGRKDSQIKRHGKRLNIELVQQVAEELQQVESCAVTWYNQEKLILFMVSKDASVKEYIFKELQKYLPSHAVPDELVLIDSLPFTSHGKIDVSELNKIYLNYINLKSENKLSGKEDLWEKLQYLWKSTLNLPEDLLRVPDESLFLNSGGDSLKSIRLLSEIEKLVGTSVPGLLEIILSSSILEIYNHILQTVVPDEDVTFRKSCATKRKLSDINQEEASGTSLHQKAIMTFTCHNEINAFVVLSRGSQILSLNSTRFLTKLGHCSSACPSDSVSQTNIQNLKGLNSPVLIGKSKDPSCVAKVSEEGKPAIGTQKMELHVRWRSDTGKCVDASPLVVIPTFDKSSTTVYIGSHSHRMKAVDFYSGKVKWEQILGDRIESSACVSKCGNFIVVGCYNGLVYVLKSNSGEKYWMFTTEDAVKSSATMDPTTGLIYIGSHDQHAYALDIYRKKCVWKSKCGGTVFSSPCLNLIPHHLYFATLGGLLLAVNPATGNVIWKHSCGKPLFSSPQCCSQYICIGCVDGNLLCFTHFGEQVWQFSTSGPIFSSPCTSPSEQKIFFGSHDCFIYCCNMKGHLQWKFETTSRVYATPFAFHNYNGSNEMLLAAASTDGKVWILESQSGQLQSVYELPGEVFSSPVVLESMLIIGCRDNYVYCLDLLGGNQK
Chain of UniProt Q9UI12 (Q9UI12 whole entry, looked up): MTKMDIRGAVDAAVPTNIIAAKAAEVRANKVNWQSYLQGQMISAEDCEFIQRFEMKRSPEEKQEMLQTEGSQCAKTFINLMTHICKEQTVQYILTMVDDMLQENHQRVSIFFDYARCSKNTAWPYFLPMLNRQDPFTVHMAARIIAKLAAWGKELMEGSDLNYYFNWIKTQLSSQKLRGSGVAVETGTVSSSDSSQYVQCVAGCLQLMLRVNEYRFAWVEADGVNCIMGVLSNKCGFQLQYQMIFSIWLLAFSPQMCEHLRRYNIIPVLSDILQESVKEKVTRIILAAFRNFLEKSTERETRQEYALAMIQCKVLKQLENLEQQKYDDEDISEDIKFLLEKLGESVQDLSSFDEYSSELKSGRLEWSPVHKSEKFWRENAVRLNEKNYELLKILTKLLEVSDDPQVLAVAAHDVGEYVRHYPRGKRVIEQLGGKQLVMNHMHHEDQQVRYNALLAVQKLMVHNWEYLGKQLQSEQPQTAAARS
Chain of UniProt Q2TAA5 (Q2TAA5 whole entry, looked up): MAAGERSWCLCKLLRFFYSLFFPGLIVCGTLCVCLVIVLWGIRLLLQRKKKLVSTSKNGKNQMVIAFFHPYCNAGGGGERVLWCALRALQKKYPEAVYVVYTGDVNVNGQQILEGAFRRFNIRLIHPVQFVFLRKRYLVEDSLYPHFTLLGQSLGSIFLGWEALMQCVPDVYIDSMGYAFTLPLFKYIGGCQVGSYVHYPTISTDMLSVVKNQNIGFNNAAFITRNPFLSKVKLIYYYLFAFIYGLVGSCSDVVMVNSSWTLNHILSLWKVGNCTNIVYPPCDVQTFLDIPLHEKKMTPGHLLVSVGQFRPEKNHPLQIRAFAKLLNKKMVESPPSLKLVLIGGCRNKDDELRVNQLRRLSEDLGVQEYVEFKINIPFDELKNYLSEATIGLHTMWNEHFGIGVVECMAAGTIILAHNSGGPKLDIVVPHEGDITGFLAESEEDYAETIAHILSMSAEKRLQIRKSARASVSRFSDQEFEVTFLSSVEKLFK
Chain of UniProt Q7L1Q6 (Q7L1Q6 whole entry, looked up): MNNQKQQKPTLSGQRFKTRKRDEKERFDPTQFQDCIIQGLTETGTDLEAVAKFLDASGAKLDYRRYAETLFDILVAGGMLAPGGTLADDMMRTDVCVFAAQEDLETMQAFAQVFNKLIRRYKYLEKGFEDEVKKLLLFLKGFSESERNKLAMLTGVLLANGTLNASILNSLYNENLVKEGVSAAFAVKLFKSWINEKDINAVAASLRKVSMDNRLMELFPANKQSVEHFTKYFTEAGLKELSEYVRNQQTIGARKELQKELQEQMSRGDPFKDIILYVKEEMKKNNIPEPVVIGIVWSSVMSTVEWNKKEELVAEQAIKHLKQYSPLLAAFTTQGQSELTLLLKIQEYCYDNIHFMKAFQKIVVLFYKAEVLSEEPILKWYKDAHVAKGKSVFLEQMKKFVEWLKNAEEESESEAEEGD
Chain of UniProt P54922 (P54922 whole entry, looked up): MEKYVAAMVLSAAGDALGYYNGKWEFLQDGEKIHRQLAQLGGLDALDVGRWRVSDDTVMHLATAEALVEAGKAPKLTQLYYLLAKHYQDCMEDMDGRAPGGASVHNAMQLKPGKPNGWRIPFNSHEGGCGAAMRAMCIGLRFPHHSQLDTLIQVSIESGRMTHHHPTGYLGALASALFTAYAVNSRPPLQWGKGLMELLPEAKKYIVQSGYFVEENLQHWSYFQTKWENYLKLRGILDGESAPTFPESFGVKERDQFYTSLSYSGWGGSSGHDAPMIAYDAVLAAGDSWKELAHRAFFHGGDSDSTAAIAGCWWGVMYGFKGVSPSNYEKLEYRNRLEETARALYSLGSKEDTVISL
Chain of UniProt Q8IUR7 (Q8IUR7 whole entry, looked up): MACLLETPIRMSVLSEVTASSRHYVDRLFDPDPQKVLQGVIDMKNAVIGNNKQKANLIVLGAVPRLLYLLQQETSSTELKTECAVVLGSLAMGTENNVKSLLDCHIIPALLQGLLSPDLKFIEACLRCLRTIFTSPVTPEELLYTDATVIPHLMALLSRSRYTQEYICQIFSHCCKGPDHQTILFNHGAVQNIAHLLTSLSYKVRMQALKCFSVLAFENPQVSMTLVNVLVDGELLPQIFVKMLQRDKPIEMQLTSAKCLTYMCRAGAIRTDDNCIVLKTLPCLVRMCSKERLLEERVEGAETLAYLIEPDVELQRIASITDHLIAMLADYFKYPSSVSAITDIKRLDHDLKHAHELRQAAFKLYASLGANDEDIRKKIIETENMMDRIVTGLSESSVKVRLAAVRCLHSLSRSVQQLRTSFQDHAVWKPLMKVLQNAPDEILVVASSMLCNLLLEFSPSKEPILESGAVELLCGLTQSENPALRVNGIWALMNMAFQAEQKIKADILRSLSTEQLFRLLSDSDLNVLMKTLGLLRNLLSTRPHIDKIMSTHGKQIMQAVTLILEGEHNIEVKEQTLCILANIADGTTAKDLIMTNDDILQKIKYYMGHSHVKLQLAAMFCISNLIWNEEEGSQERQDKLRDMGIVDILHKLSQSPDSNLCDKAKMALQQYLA
Chain of UniProt Q9Y312 (Q9Y312 whole entry, looked up): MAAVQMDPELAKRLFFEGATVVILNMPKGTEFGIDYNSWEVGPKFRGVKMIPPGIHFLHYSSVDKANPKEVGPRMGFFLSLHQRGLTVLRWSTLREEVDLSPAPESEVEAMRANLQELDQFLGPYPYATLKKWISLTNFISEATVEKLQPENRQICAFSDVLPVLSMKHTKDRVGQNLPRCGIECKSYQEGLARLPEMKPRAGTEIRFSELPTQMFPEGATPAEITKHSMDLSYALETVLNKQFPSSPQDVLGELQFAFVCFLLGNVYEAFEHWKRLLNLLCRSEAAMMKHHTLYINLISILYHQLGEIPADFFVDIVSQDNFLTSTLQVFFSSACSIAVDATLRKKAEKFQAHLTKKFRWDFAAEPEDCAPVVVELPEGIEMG
Chain of UniProt O00244 (O00244 whole entry, looked up): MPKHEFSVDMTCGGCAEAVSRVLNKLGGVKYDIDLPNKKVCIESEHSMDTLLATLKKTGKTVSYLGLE

Row | Target | log2 fold change [1] | log2 fold change (crizotinib) | log2 fold change [2] | log2 fold change [3] | log2 fold change (duvelisib) | log2 fold change (gandotinib) | log2 fold change (tozasertib) | log2 fold change [4] | log2 fold change (doramapimod) | log2 fold change (ispinesib)
1 | AGPAT3 isoform 3 (UniProt Q9NRZ7) | -0.051 | -0.04 | 0.125 | -0.074 | 0.005 | -0.004 | -0.002 | 0.023 | 0.004 | -0.074
2 | ABCA3 (UniProt Q99758) | 0.111 | -0.361 (active) | 0.174 | 0.073 | 0.035 | 0.036 | 0.005 | 0.014 | 0.031 | -0.502 (active)
3 | APOB (UniProt P04114) | 0.066 | -0.443 | 0.083 | -0.203 | 0.003 | -0.198 | -0.085 | 0.007 | -0.288 | -0.55 (active)
4 | ALG11 (UniProt Q2TAA5) | 0.142 | 0.007 | 0.103 | -0.04 | 0.059 | -0.129 | 0.036 | 0.015 | 0.038 | 0.029
5 | BZW1 isoform 3 (UniProt Q7L1Q6) | 0.007 | -0.426 | 0.007 | 0.051 | -0.03 | -0.189 | 0.054 | 0.181 | -0.008 | -0.209
6 | ATP6V1H (UniProt Q9UI12) | -0.045 | -0.199 | 0.019 | 0.003 | 0.018 | 0.021 | 0.06 | 0.014 | 0.038 | -0.089
7 | ACP1 isoform 2 (UniProt P24666) | 0.008 | -0.079 | 0.016 | 0.15 | 0.004 | -0.137 | -0.09 | 0.12 | 0.033 | -0.041
8 | ACBD6 (UniProt Q9BR61) | 0.386 (active) | -0.36 | -0.041 | 0.075 | -0.026 | 0.076 | 0.032 | 0.082 | -0.048 | -0.14
9 | AAR2 (UniProt Q9Y312) | -0.06 | -0.081 | 0.019 | 0.054 | 0.045 | -0.29 | 0.011 | 0.021 | -0.038 | 0.085
10 | ATP6V0A1 isoform 3 (UniProt Q93050) | -0.041 | -0.349 | -0.27 | 0.225 | -0.093 | 0.094 | 0.073 | 0.144 | 0.152 | -0.446 (active)
11 | ATP13A3 (UniProt Q9H7F0) | 0.076 | -0.251 | -0.037 | 0.056 | 0.09 | 0 | -0.118 | -0.043 | 0.045 | -0.251
12 | BAP1 (UniProt Q92560) | 0.07 | -0.078 | 0 | 0.126 | -0.089 | 0.076 | 0.079 | 0.085 | 0.112 | -0.043
13 | AUP1 (UniProt Q9Y679) | -0.032 | -0.123 | 0.071 | -0.015 | -0.05 | -0.181 | -0.012 | 0.06 | -0.033 | -0.41 (active)
14 | ALG3 (UniProt Q92685) | -0.067 | 0.087 | 0.001 | -0.077 | 0.057 | -0.107 | -0.019 | 0.049 | 0.006 | -0.086
15 | ARMC8 (UniProt Q8IUR7) | 0.005 | 0.013 | 0.005 | -0.015 | 0.07 | -0.045 | 0.063 | 0.165 | 0.014 | 0.051
16 | ATOX1 (UniProt O00244) | -0.051 | -0.057 | 0.235 | -0.269 | 0.144 | 0.068 | 0.038 | -0.071 | 0.051 | 0.212
17 | ATP1A4 (UniProt Q13733) | -0.013 | 0.091 | -0.067 | -0.066 | 0.174 | -0.026 | -0.053 | 0.038 | -0.086 | 0.032
18 | ACSL4 (UniProt O60488) | 0.02 | -0.338 (active) | 0.07 | 0.099 | 0.045 | -0.089 | 0.032 | 0.151 | 0.01 | -0.311 (active)
19 | ARMC10 (UniProt Q8N2F6) | 0.002 | -0.04 | 0.016 | 0.006 | 0.033 | -0.09 | 0.065 | 0.108 | 0.018 | 0.027
20 | AASDH (UniProt Q4L235) | -0.04 | 0.07 | 0.142 | -0.058 | 0.01 | -0.066 | -0.017 | -0.034 | -0.161 | -0.236
21 | ACAP2 (UniProt Q15057) | 0.032 | 0.033 | 0.069 | 0.023 | 0.023 | -0.07 | 0.026 | 0.047 | -0.059 | 0.002
22 | ADK (UniProt P55263) | 0.144 | 0.275 | 0.034 | -0.105 | 0.114 | 0.276 | 0.015 | -0.061 | -0.039 | 0.112
23 | ACOX3 (UniProt O15254) | -0.006 | -0.091 | 0.016 | 0.065 |  |  | -0.018 |  | 0.14 | 
24 | BID isoform 2 (UniProt P55957) | 0.047 | 0.087 | 0.409 (active) | -0.019 | 0.049 | -0.012 | -0.012 | -0.003 | -0.013 | 0.022
25 | AFDN isoform 1 (UniProt P55196) | 0.004 | 0.088 | 0.371 | 0.111 | 0.054 | 0.183 |  | 0.068 | 0.116 | 0.11
26 | ADPRH (UniProt P54922) | 0.123 | 0.056 | 0.201 |  |  | 0.157 | -0.033 |  | -0.071 | -0.002
27 | BLOC1S3 (UniProt Q6QNY0) | -0.001 | 0.014 | 0.116 | 0.065 | 0.068 | -0.132 | -0.012 | -0.052 | -0.038 | 0.012
28 | ARFIP1 isoform 2 (UniProt P53367) | -0.03 | -0.266 | 0.047 |  | 0.11 | -0.112 |  | 0.081 | 0.087 | 
29 | ATF7 isoform 6 (UniProt P17544) | -0.131 | 0.061 | 0.02 | -0.088 | -0.093 |  | -0.032 | -0.054 | 0.158 | 0.223
30 | ATP6V1C1 (UniProt P21283) | -0.05 | 0.1 | -0.05 | 0.14 | 0.049 | 0.033 | 0.116 | 0.041 | 0.015 | 0.122
